Results filed as inconclusive are left out. Where a call stands in place of a potency, no number is given. The source made the active and inactive calls. Calls come from the whole dose curve; as a rule, active = well fitted activation curve with a large enough effect in the repeat runs; inconclusive = weak or mixed curves; inactive = no such curve, though single readings can be large or run the other way.
Assay: qHTS assay for small molecules that induce genotoxicity in human embryonic kidney cells expressing luciferase-tagged ATAD5 (AID 651632); note: nearly all actives have a fitted effect of over 15% in size
Conditions: HEK293T ATAD5-luciferase induction, 16 h; series mostly up to 83.3 µM
Summary of the method: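 ATAD5-luc HEK293T, 2,000 cells/well; cpd or DMSO pin-transferred; 16 hr, 37C/5% CO2; Amplite 30 min RT; luminescence.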
Potency is the fitted concentration of half-maximal effect.

Compound	Potency
COc1ccccc1NC(=O)c1cc2ccccc2cc1O	inactive
O=C(Nc1cccc2c(=O)cc(-c3nn[nH]n3)oc12)c1ccc(OCCCCc2ccccc2)cc1	inactive
O=C(O)c1cccc(-c2noc(-c3ccccc3F)n2)c1	23.7 nM (active)
O=C1c2ccccc2C(=O)N1CCc1noc(-c2ccc(CN3CCCCCC3)s2)n1	inactive
Oc1c(I)cc(I)c2cccnc12	inactive
CCCCC(CC)CN (stereo not drawn)	inactive
OCCN1CCN(CCCN2c3ccccc3Sc3ccc(Cl)cc32)CC1	inactive
Cc1cc(=O)c2c(O)c3c(O)cc(=O)c4c3c3c(cc(O)c1c23)C(C)(C)C=4O	inactive
C[C@@H]1CC(=O)NN=C1c1ccc(NN=C(C#N)C#N)cc1	inactive
C[C@H]1c2cccc(O)c2C(O)=C2C(=O)[C@]3(O)C(O)=C(C(N)=O)C(=O)[C@@H](N(C)C)[C@@H]3[C@@H](O)[C@@H]21	inactive
NNC(=O)CP(=O)(c1ccccc1)c1ccccc1	inactive
CN(C)CCN1C(=O)c2ccccc2N(C)c2ccccc21	inactive
C[C@]1(Cn2ccnn2)[C@H](C(=O)O)N2C(=O)C[C@H]2S1(=O)=O	inactive
c1ccc(C[n+]2cccc3ccccc32)cc1	inactive
CC1CC(OC(=O)C(O)c2ccccc2)CC(C)(C)N1C (stereo not drawn)	inactive
COc1ccccc1N1CCN(CC(O)COc2cccc3ccccc23)CC1 (stereo not drawn)	inactive
CN1C(=O)OC(C)(C)C1=O	inactive
CC1=C(CC=O)C(C)(C)CCC1	inactive
